Laboratory results taken from PubChem BioAssay AID1159580 (chemical genetic matrix, 2015).
“And” between values parts separate entries of the source, which are not always exact repeats. Equal entries are not always repeated. Hit rate of the full screen: of about 5,500 compounds, about 2,000 (36%) were called active. Inconclusive results (about 18%) are left out. Rule as the data show it: active = normalized growth mostly below about 0.91 (no sharp cut-off); inconclusive = no clear call, values can overlap the other calls; inactive = mostly above about 0.92. The list shows a part of the results.

Test: chemical genetic growth profiling, strain panel (AID 1159580);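 also: tested at 20 µM; growth read once vehicle control cultures reached saturation at 30 °C; 1 = growth at the plate median or of vehicle wells; lower values mean less growth of the strain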
Settings: S. cerevisiae deletion strains, growth OD

Measured: normalized growth

NC1C[C@H]1c1ccccc1 (stereo partly specified)
inactive: locus YAL013W, strain DEP1, stronger effect = lower value 1.01 | locus YAL021C, strain ccr4, stronger effect = lower value 1 | locus YAL026C, strain drs2, stronger effect = lower value 0.985 | locus YAL030W, strain snc1, stronger effect = lower value 0.985 | locus YBL061C, strain skt5, stronger effect = lower value 0.991 | locus YBR009C, strain hhf1, stronger effect = lower value 1 | locus YBR021W, strain FUR4, stronger effect = lower value 0.983 | locus YBR023C, strain chs3, stronger effect = lower value 0.983 | locus YBR171W, strain sec66, stronger effect = lower value 0.978 | locus YBR229C, strain ROT2, stronger effect = lower value 1 | locus YBR231C, strain swc5, stronger effect = lower value 0.98 | locus YBR279W, strain paf1, stronger effect = lower value 0.985 | locus YCL011C, strain gbp2, stronger effect = lower value 0.977 | locus YCL016C, strain dcc1, stronger effect = lower value 0.981 | locus YCL029C, strain bik1, stronger effect = lower value 0.978 | locus YCL069W, strain vba3, stronger effect = lower value 0.992 | locus YCR088W, strain abp1, stronger effect = lower value 0.992 | locus YDL005C, strain med2, stronger effect = lower value 0.953 | locus YDL035C, strain GPR1, stronger effect = lower value 1.01 | locus YDL040C, strain nat1, stronger effect = lower value 0.976 | locus YDL074C, strain BRE1, stronger effect = lower value 0.999 | locus YDL101C, strain DUN1, stronger effect = lower value 1 | locus YDL134C, strain PPH21, stronger effect = lower value 1.01 | locus YDL185W, strain tfp1, stronger effect = lower value 0.985 | locus YDL192W, strain arf1, stronger effect = lower value 0.995 | locus YDR001C, strain nth1, stronger effect = lower value 0.985 | locus YDR069C, strain doa4, stronger effect = lower value 0.98 | locus YDR101C, strain arx1, stronger effect = lower value 0.977 | locus YDR137W, strain rgp1, stronger effect = lower value 0.986 | locus YDR150W, strain NUM1, stronger effect = lower value 1 | locus YDR159W, strain sac3, stronger effect = lower value 0.984 | locus YDR162C, strain NBP2, stronger effect = lower value 1.01 | locus YDR195W, strain ref2 0.974 | locus YDR297W, strain sur2, stronger effect = lower value 1 | locus YDR318W, strain mcm21, stronger effect = lower value 0.972 | locus YDR334W, strain swr1, stronger effect = lower value 0.993 | locus YDR335W, strain msn5, stronger effect = lower value 0.997 | locus YDR388W, stronger effect = lower value 0.979 | locus YDR392W, strain spt3, stronger effect = lower value 0.991 | locus YDR502C, strain sam2, stronger effect = lower value 0.979 | locus YEL003W, strain gim4, stronger effect = lower value 0.993 | locus YEL037C, strain rad23, stronger effect = lower value 0.989 | locus YEL061C, strain CIN8 (second series), stronger effect = lower value 0.977 | locus YEL061C, strain CIN8, stronger effect = lower value 1.01 | locus YER015W, strain faa2, stronger effect = lower value 0.99 | locus YER016W, strain bim1, stronger effect = lower value 1.01 | locus YER110C, stronger effect = lower value 0.989 | locus YER111C, strain swi4, stronger effect = lower value 0.959 | locus YER155C, strain BEM2 (second series), stronger effect = lower value 0.976 | locus YER155C, strain BEM2, stronger effect = lower value 0.995 | locus YER167W, strain BCK2, stronger effect = lower value 1.01 | locus YFR010W, strain ubp6, stronger effect = lower value 1.04 | locus YGL078C, strain dbp3, stronger effect = lower value 0.973 | locus YGL086W, strain mad1, stronger effect = lower value 0.988 | locus YGL167C, strain pmr1, stronger effect = lower value 0.985 | locus YGL173C, strain kem1, stronger effect = lower value 0.991 | locus YGL227W, strain vid30, stronger effect = lower value 0.979 | locus YGL240W, strain doc1, stronger effect = lower value 0.991 | locus YGL248W, strain PDE1, stronger effect = lower value 1 | locus YGL253W, strain hxk2, stronger effect = lower value 0.985 | locus YGR078C, strain PAC10, stronger effect = lower value 0.989 | locus YGR135W, strain pre9, stronger effect = lower value 0.974 | locus YGR229C, strain SMI1, stronger effect = lower value 0.997 | locus YGR252W, strain gcn5, stronger effect = lower value 0.919 | locus YHR013C, strain ard1, stronger effect = lower value 0.962 | locus YHR027C, strain rpn1, stronger effect = lower value 0.995 | locus YHR030C, strain SLT2, stronger effect = lower value 1 and 0.953 | locus YHR079C, strain IRE1 (second series), stronger effect = lower value 0.975 | locus YHR079C, strain IRE1, stronger effect = lower value 0.983 | locus YHR094C, strain hxt1, stronger effect = lower value 0.989 | locus YHR129C, strain ARP1, stronger effect = lower value 1.01 | locus YHR142W, strain chs7, stronger effect = lower value 0.967 | locus YHR200W, strain rpn10, stronger effect = lower value 0.976 | locus YIL066C, strain RNR3, stronger effect = lower value 1.01 | locus YIL073C, strain SPO22, stronger effect = lower value 1.01 | locus YIL125W, strain kgd1, stronger effect = lower value 0.986 | locus YIR030C, strain dcg1, stronger effect = lower value 0.988 | locus YJL092W, strain hpr5, stronger effect = lower value 0.992 | locus YJL095W, strain BCK1 (second series), stronger effect = lower value 1 | locus YJL095W, strain BCK1, stronger effect = lower value 1.01 and 0.965 | locus YJL115W, strain asf1, stronger effect = lower value 0.976 | locus YJL129C, strain trk1, stronger effect = lower value 0.963 | locus YJL134W, strain LCB3, stronger effect = lower value 1 | locus YJL154C, strain vps35, stronger effect = lower value 0.973 | locus YJL164C, strain tpk1, stronger effect = lower value 0.999 | locus YJL166W, strain qcr8, stronger effect = lower value 1.01 | locus YJL168C, strain set2, stronger effect = lower value 0.983 | locus YJL187C, strain SWE1 (second series), stronger effect = lower value 1.01 | locus YJL187C, strain SWE1, stronger effect = lower value 0.992 | locus YJR043C, strain POL32, stronger effect = lower value 0.995 | locus YJR066W, strain TOR1, stronger effect = lower value 0.931
